# EWS-Fli block: blocks EWS/Fli oncoprotein-driven transcription; A673 NR0B1-luciferase reporter, viability-normalised; inhibition, % at 12.6 µM; 350,000 tested, 0.67% active; AID 651661;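 active means mean inhibition of at least 50% after viability correction, with every replicate also passing that limit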;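 further: firefly luciferase signal divided by Alamar Blue viability fluorescence both relative to DMSO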
# F508del corr: correctors of CFTR F508del function in bronchial epithelial cells. CFBE cells, YFP halide quenching; stimulated with forskolin plus potentiator P3; % fluorescence drop versus neutral controls. 350,000 tested, 0.36% active. activity (quench increase), % at 7.58 µM;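 active means mean added fluorescence quench of at least 8% versus neutral control, with both replicates also reaching 8%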;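 further: cells transiently co-express mutant CFTR-F508del with the halide-sensitive YFP; corrector assay measuring rescue of mutant channel to the surface after 24 h compound exposure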
# PAX8 inh HTS: inhibitors of PAX8 transcriptional activity in RMG-I cells; RMG-I TPO-luciferase reporter, SteadyGlo, 24 h; inhibition, % at 12.6 µM; 360,000 tested, 1.2% active; AID 652154;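 active means mean replicate inhibition at least 60% with every replicate also reaching 60%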;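 further: luciferase light reporting Pax8 driven TPO promoter activity; plate controls were median of neutral control wells for no effect and mitoxantrone controls for full effect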
# LGR2 antag: inhibitors of bursicon-induced Drosophila LGR2 receptor cAMP signaling; HEK293 LGR2, CRE-luciferase, bursicon-stimulated, 4 h; inhibition, % at 9.99 µM; 380,000 tested, 0.35% active; AID 720647;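 active means drop in luminescence signal, shown as inhibition above about 50% in the replicate tests, limit read from the data, passing the limit was not always enough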;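 further: agonist challenge used bursicon conditioned medium at about half maximal strength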
# * = called active by the depositor; u = inconclusive; x = not tested or not shown. This is a sample that favours compounds with a hit; in the whole collection about 1.8% have one here.
SMILES,EWS-Fli block,F508del corr,PAX8 inh HTS,LGR2 antag
COc1ccc(/C=N/Nc2ccc(C(=O)O)cc2)cc1OC,-37.3,-5.7,-60.1,-11.1
C[C@@H]1CCCCO[C@@H](CN(C)C(=O)Nc2ccc(F)cc2)[C@@H](C)CN([C@H](C)CO)C(=O)c2cc(NS(=O)(=O)c3ccccc3)ccc2O1,2.3,0.7,-12.8,-0.3
CCOc1ccc(-c2cn3ccccc3n2)cc1,48.0,1.3,-14.4,73.5*
Cc1cccc(CC2S/C(=N/N=C/c3ccco3)NC2=O)c1 (configuration not stated),5.6,1.2,37.5,-22.0
COc1ccc(S(=O)(=O)Nc2ccc3c(c2)C(=O)N([C@H](C)CO)C[C@H](C)[C@@H](CN(C)Cc2ccc(Cl)c(Cl)c2)OCCCC[C@@H](C)O3)cc1,34.7,3.5,93.9*,18.1
COc1ccc(CNC(=O)[C@H](C)N2C(=O)N3CCc4c([nH]c5ccc(OC)cc45)[C@@]3(C)C2=O)cc1,-0.8,2.2,x,x
C=C1C(=O)C23CCC4C(C)(C(=O)OC)CCCC4(C)C2CCC1(O)C3 (configuration not stated),56.0*,-4.3,133.8*,x
COc1ccc(Cn2c(=O)c3c(nc(NCCO)n3C)n(C)c2=O)cc1,x,x,x,8.8
CC(=O)Nc1ccccc1NC(=O)c1cccc2ccccc12,x,x,13.5,-8.3
CC1(Cc2ccc(OC(F)(F)F)cc2)C(=O)Nc2ccc(S(=O)(=O)NC3CCCCC3)cc21 (configuration not stated),5.6,-2.2,89.7*,u
Oc1c(N=Nc2ccc(F)cc2)ccc2ccccc12,3.7,-2.5,-40.6,7.4
COc1cc(N2C(=O)C=CC2=O)c(OC)cc1Cl,28.0,1.3,109.6*,4.5
CN(C)CCNC(=O)c1nn(C)c2c1CCc1ccccc1-2,1.6,2.8,-4.6,7.2
CC(C)CC1CC(=O)OC1(C)C(=O)CSc1nc2ccccc2s1 (configuration not stated),x,x,x,-30.1
COc1cc(NC(=O)c2cccs2)c(C(=O)OCC(=O)c2cc(C)n(-c3ccccc3)c2C)cc1OC,x,x,23.2,59.9*
O=C(O)c1ccc(N/N=C/c2ccc(-c3ccccc3)cc2)cc1,-49.2,-2.7,-59.3,-5.1
COc1ccccc1NC(=O)CSc1n[nH]c(Cc2ccccc2)n1,x,0.3,-5.5,22.2
O=C(/C=C/c1ccc2ccccc2n1)N1CCN(S(=O)(=O)c2ccc(F)cc2)CC1,25.2,-4.8,67.7*,17.0
Nc1nc(CCl)nc(Nc2ccc3ccccc3c2)n1,52.5*,1.0,97.9*,-100.0
O=C(CSc1ncccc1-c1nc2ccccc2[nH]1)N1CCc2ccccc21,-47.7,0.5,89.8*,-20.5
Cc1ccc(-c2csc3ncnc(SCC(=O)Nc4nnc(C)s4)c23)cc1,x,x,4.8,x
O=C(NCc1ccccc1)C1Cc2c(-c3ccc4c(c3)OCO4)ccnc2O1 (configuration not stated),60.0*,-1.8,67.6*,-18.7
C[C@@H]1CN([C@@H](C)CO)C(=O)c2cc(NC(=O)Nc3ccc(F)cc3)ccc2O[C@@H](C)CCCCO[C@H]1CN(C)Cc1ccc(C(F)(F)F)cc1,14.9,-0.3,83.7*,9.0
COc1ccc(NC(=O)CSc2nnc(-c3cc(C)[nH]n3)n2N)cc1OC,x,-1.6,10.9,4.3
Cc1cc(Br)cn2c(Cc3ccccc3C(F)(F)F)c(-c3cccc(Cl)c3)nc12,-3.5,0.7,-4.6,2.5
SMILES,EWS-Fli block,F508del corr,PAX8 inh HTS,LGR2 antag
COc1ccccc1C#Cc1ccc([C@H]2[C@@H](C#N)N(C(=O)C3CCCCC3)[C@H]2CO)cc1,63.2*,-0.5,73.4*,x
Cc1cc(N2CCN(C(C(=O)NC3CCCC3)c3ccco3)CC2)c2ccccc2n1 (configuration not stated),5.9,-1.7,7.0,5.5
C[C@@H]1CN([C@@H](C)CO)C(=O)Cc2cc(NS(=O)(=O)c3cn(C)cn3)ccc2O[C@H]1CN(C)S(=O)(=O)c1ccc(F)cc1,3.2,-1.0,x,-3.1
COc1cc(C(=O)NCC(c2cccs2)N2CCOCC2)ccc1OCc1ccc(Cl)cc1 (configuration not stated),12.5,-0.6,98.9*,1.6
O=C1CN(S(=O)(=O)Cc2ccccc2)C[C@H]2[C@@H](c3ccc(C#Cc4ccc(F)cc4)cc3)[C@@H](CO)N12,5.7,2.3,-0.2,-6.0
C[C@@H]1CCCCO[C@@H](CN(C)C(=O)NC2CCCCC2)[C@@H](C)CN([C@@H](C)CO)C(=O)c2cc(NC(=O)Nc3ccc(C(F)(F)F)cc3)ccc2O1,3.6,1.8,74.3*,13.2
C[C@H]1CCCCO[C@H](CN(C)Cc2ccc(Cl)c(Cl)c2)[C@@H](C)CN([C@@H](C)CO)C(=O)c2cc(NC(=O)Nc3ccc(F)cc3)ccc2O1,0.2,1.1,92.3*,19.0
C[C@@H]1CN([C@@H](C)CO)C(=O)c2cc(NC(=O)Cn3cnnn3)ccc2O[C@H]1CN(C)Cc1ccc(Cl)c(Cl)c1,62.9*,0.0,-12.8,-4.1
O=S(=O)(c1ccccc1)c1cnn(-c2ccccc2)c1-c1ccc(Cl)cc1,x,x,15.1,x
O=[N+]([O-])c1ccc(N/N=C/c2sc(N3CCOCC3)nc2-c2ccccc2)c(S(=O)(=O)Nc2ccc(Cl)cc2)c1,38.0,-1.7,102.2*,5.1
COc1ccc(NC(=O)C2CC(=O)N(c3ccccc3F)C2)cc1S(=O)(=O)N1CCCCC1 (configuration not stated),-0.3,0.4,5.6,14.5
COc1ccc(-c2cc3cc(F)ccc3cn2)cc1,11.3,1.8,-132.1,-10.4
CCC1(C2=CCCCC2)C(=O)NC(=S)N=C1N (configuration not stated),-6.6,8.7*,-5.8,-3.9
NC(=O)c1ccsc1NC(=O)c1ccc(N2CCCC2=O)cc1,-28.9,-0.9,2.5,71.9*
COc1cccc(C#Cc2ccc([C@@H]3[C@@H](C#N)N(C(=O)C4CCCC4)[C@@H]3CO)cc2)c1,0.7,1.3,x,-2.9
C[C@H](CO)N1C[C@H](C)[C@H](CN(C)C(=O)Nc2ccc(F)cc2)OCCCC[C@H](C)Oc2ccc(NS(=O)(=O)c3ccc(Cl)cc3)cc2C1=O,5.9,0.6,61.1*,12.5
O=c1[nH]nc(-c2ccccc2)c2ccccc12,-5.1,3.0,-17.0,-1.0
CCN(CC)S(=O)(=O)c1ccc2c(c1)nc(CCC(=O)OCC(=O)N1CCc3ccccc31)n2C,x,x,x,5.7
